# Laboratory results as given in PubChem BioAssay (NCATS).
# Where “and” joins values, the source holds several entries; their conditions need not be identical. Equal values may be shown once. Inconclusive results are not listed. Entries that show only a call come without a potency. Some structures have more than one record in an assay (separate samples or runs), and their calls can disagree. Calls of active or inactive are those of the source. Calls come from the whole dose curve; as a rule, active = well fitted inhibition curve with a large enough effect; inconclusive = small, poorly fitted or top-dose-only effect; inactive = flat fitted curve, though single readings scatter.
# Molecular target: Glutathione peroxidase 1 (Homo sapiens) (UniProt P07203)
# Sequence (P07203 whole entry, looked up): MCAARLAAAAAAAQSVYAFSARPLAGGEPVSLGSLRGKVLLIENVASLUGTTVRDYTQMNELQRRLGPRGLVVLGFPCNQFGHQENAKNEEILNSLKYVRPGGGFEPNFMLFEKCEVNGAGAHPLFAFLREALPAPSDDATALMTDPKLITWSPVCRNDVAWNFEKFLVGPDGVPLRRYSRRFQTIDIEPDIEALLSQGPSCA
# Test: Primary qHTS Assay for Inhibitors of Recombinant Selenoprotein Glutathione Peroxidase 1 (GPX1) (AID 1845191); note: nearly all actives have a fitted effect of over 65% in size
# Conditions: recombinant GPX1, GR-coupled NADPH fluorescence, 15 min; series mostly up to 48.8 µM; activity, negative = inhibition: at the top concentration
# Excerpt: Assay Provider: Elias S.J. Arner MD PhD.
# Department of Medical Biochemistry and Biophysics
# Karolinska Institutet, Solna, Stockholm, Sweden
# Selenoprotein glutathione peroxidases (GPX), like the ubiquitously expressed GPX1 and the ferroptosis modulator GPX4, enact their antioxidant activities by reducing hydroperoxides using glutathione. […] GPX1 and GPX4 inhibitors have thus shown promise as anti-cancer agents. Existing inhibitors are often promiscuous, or modulate GPX activity only indirectly, so novel direct inhibitors identified through screening against GPX1 and GPX4 could be valuable. Here, we developed optimized glutathione reductase (GR)-coupled GPX assays for the biochemical high-throughput screen (HTS) of almost 12,000 compounds with known mechanisms of action. Initial hits were triaged using a GR counter-screen, assessed for isoform specificity using a separate GPX2 assay, and were assessed for general selenocysteine-targeting activity using a thioredoxin reductase (TXNRD1) assay. With this suite of assays, we identified novel GPX1/GPX2- and GPX4-specific inhibitors and can here present a validated pipeline for future discovery research for selenoprotein-targeting agents.
# SEQUENCE No. (e.g., 1, 2, 3, etc.); […] (e.g., Cells, Incubation, Reagent, etc.); VALUE; DESCRIPTION.
# 1; Reagent 1; 3 uL; GPx1 enzyme or no enzyme control in 1536-well, black, solid Greiner assay plate.
# 2; Compound; 25 nL; Kalypsis pin tool (Wako USA) equipped with a 1536-well pin head.
# 3; Incubation; 30 min; room temperature.
# 4; Reagent 2; 1 uL; 10 nM GPX1, 1 mM GSH, 0.5 mM CHP, 0.5 mM NADPH, 100 nM GR, 0.01% BSA substrate
# 5; Detection; Fluorescence; ViewLux microplate reader, excitation 340 nm and emission 450 nm.
# 6; Incubation; 15 min; room temperature.
# 7; Detection; Fluorescence; ViewLux microplate reader, excitation 340 nm and emission 450 nm.
# NOTES (numbers refer to Sequence numbers above)
# 1. 3 uL of 16.66 nM GPX1 and 0.016% BSA in assay buffer (50 mM Tris-HCl, 2 mM EDTA (pH 7.5), 150 mM NaCl) was added to columns 3-48 of 1536-well assay plates using a BioRAPTR Flying Reagent Dispenser (Let's Go Robotics (LGR), Carlsbad, CA). A no-enzyme control (0.01% BSA in TES assay buffer) was added to columns 1-2.
# 2. 25 nL of test compounds and DMSO controls were added to each well with a pin tool (Kalypsys).
# 3. The assay plates were incubated for 30 minutes at room temperature.
# 4. 1 uL of master mix (500 nM glutathione reductase (GR), 5 mM reduced glutathione (GSH), 2.5 mM NADPH in assay buffer) was added. 1 uL of cumene hydroperoxide (CHP) ([2.5 mM] in 50% EtOH) was then added within 5 minutes to initiate the reaction. Final concentrations were: 10 nM GPX1, 1 mM GSH, 0.5 mM CHP, 0.5 mM NADPH, 100 nM GR, 0.01% BSA.
# 5. Initial fluorescence readout (t=0) at 340/450 nm was measured using a ViewLux multimodal detector (PerkinElmer, Waltham, MA).
# 7. Endpoint fluorescence readout (t=15) at 340/450 nm was measured 15 min after room temperature incubation.
# Potency is the fitted concentration of half-maximal effect.
SMILES,"activity, negative = inhibition",Potency,outcome
CC(=O)N(C)C1(c2ccccc2)CCN(CCC[C@]2(c3ccc(Cl)c(Cl)c3)CCCN(C(=O)c3ccccc3)C2)CC1,-26.2% (inactive),,
O=C(Nc1cccc(Br)c1)c1cccc(S(=O)(=O)N2CCCCCC2)c1,2.27% (inactive),,
Cn1c(N2CCCCS2(=O)=O)nc(C(=O)NCc2ccc(F)cc2)c(O)c1=O,-2.23% (inactive),,
CO[C@@H](C(=O)N1Cc2[nH]nc(NC(=O)c3ccc(N4CCN(C)CC4)cc3)c2C1)c1ccccc1,,inactive,
CCCNC(=O)NS(=O)(=O)c1ccc(Cl)cc1,,inactive,
Cc1ccc(C(=O)Nc2cccc(C(F)(F)F)c2)cc1Nc1nc(-c2cccnc2)nc2c1cnn2C,,,inactive
C[N+](C)(C)CCCCCC[N+](C)(C)C,,inactive,
O=c1cc(-c2ccc(O)cc2)oc2cc(O)cc(O)c12,,inactive,
CC(=O)Oc1cc2c(s1)CCN(C(C(=O)C1CC1)c1ccccc1F)C2 (stereo not given),,16.1 µM (active) and inactive and 20.2 µM (active),
C[C@]12CCC3c4ccc(O)cc4CCC3C1CCC2=O (stereo not given in full),,,inactive
CCNc1cc(NC2CCC(O)CC2)nc(Nc2ccc3c(ccn3Cc3ccccc3)c2)n1 (stereo not given),-4.83% (inactive),,
CO[C@H]1C(=O)[C@]2(C)[C@@H](OC)C[C@H]3OC[C@@]3(OC(C)=O)[C@H]2[C@H](OC(=O)c2ccccc2)[C@]2(O)C[C@H](OC(=O)[C@H](O)[C@@H](NC(=O)OC(C)(C)C)c3ccccc3)C(C)=C1C2(C)C,,inactive,
CO[C@H]1C[C@@H]2CC[C@@H](C)[C@@](O)(O2)C(=O)C(=O)N2CCCC[C@@H]2C(=O)O[C@H]([C@@H](C)C[C@@H]2CC[C@H](O)[C@H](OC)C2)CC(=O)[C@H](C)C=C(C)[C@@H](O)[C@@H](OC)C(=O)[C@H](C)C[C@H](C)C=CC=CC=C1C,,,inactive
COc1cccc(-c2cc(=O)c3ccccc3o2)c1N,,inactive,
C[C@H](NC(=O)C(=O)Nc1ccccc1C(C)(C)C)C(=O)N[C@@H](CC(=O)O)C(=O)COc1c(F)c(F)cc(F)c1F,,,inactive
O=C(O)Cc1cccc2ccccc12,-23.2% (inactive),,
CC(=O)CCCCn1c(=O)c2c(ncn2C)n(C)c1=O,,inactive,
CC(C)C[C@H](CC(=O)O)C(=O)N[C@@H](Cc1c[nH]c2ccccc12)C(=O)N[C@@H](C)c1ccccc1,,,inactive
C[C@H](NC(=O)c1sccc1OCc1ccc(Cl)cc1)c1ccccc1,,,inactive
CC(C)[C@H](CO)Nc1nc(Nc2ccc(C(=O)O)c(Cl)c2)c2ncn(C(C)C)c2n1,,inactive,

SMILES,"activity, negative = inhibition",Potency,outcome
CC/C(=C(\c1ccccc1)c1ccc(OCCN(C)C)cc1)c1ccccc1,,inactive,
COc1ccc(-c2nc(N3CCOCC3)c3sc(CN(C)c4ncc(C(=O)NO)cn4)cc3n2)cn1,,,inactive
N#C[C@H]1C[C@H]2C[C@@H]2N1C(=O)[C@@H](N)C12CC3CC(CC(O)(C3)C1)C2,-0.325% (inactive),,
CC1=C(/C=C/C(C)=C/C=C/C(C)=C/C(=O)Nc2ccc(O)cc2)C(C)(C)CCC1,,inactive,
O=c1cc(N2CCOCC2)oc2c(-c3cccc4c3sc3ccccc34)cccc12,-2.42% (inactive),,
O=C(O)CCc1nc(-c2ccccc2)c(-c2ccccc2)o1,,inactive,
Oc1ccc(C2=Cc3ccc(O)cc3OC2)cc1,,,inactive
CC1(C)CCC2=C(O1)c1ccccc1C(=O)C2=O,,16.3 µM (active) and inactive,
CC(C)NCC(O)COc1cccc2[nH]ccc12 (stereo not given),,inactive,
OC[C@@H](O)[C@H](O)[C@H](O)[C@@H](O)CO,,,inactive
CC1(C)CCC(CN2CCN(c3ccc(C(=O)NS(=O)(=O)c4ccc(NCC5CCOCC5)c([N+](=O)[O-])c4)c(Oc4cnc5[nH]ccc5c4)c3)CC2)=C(c2ccc(Cl)cc2)C1,,inactive and 6.4 µM (active),
COc1cccc([C@@H](C)NCCCc2ccccc2Cl)c1,,,inactive
O=C(Nc1c(Cl)cncc1Cl)c1ccc(OC(F)F)c(OCC2CC2)c1,,inactive,
Cc1ccc(F)c(NC(=O)Nc2ccc(-c3cccc4[nH]nc(N)c34)cc2)c1,,,inactive
Cc1ccccc1C(C(=O)NC1CCCCC1)N(C(=O)Cn1ccnc1C)c1cccc(F)c1 (stereo not given),,,inactive
COc1ccc2cccc(CCNC(C)=O)c2c1,,inactive,
O=C(O)c1c(Cl)c(Cl)c(Cl)c(Cl)c1-c1c2cc(I)c(=O)c(I)c-2oc2c(I)c(O)c(I)cc12,,,inactive
COc1ccc2c(Oc3ccc(NC(=O)c4c(C)n(CC(C)(C)O)n(-c5ccccc5)c4=O)nc3)ccnc2c1,,inactive,
N#Cc1ccc(NC(=O)Nc2ccccc2Br)c2n[nH]nc12,,,inactive
O=C1C(Cl)=C(NCCN2CCOCC2)C(=O)c2ncccc21,,9.16 µM (active),
